The list is not random: actives were taken first. Their share in the collection is about 4%.
D1 ag – activates the human D1 dopamine receptor; P21728; HEK293 T-REx D1 cells, calcium flux, agonist mode; activation, % at 2 µM; hit rate 1% among 360,000; further: 0% is about no effect
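Inducible HEK293 T-REx D1 cells, force-coupled to calcium signalling, were plated at 4000 cells/well with tetracycline and held overnight at 30 C. After no-wash calcium dye loading, compound-evoked calcium rise over 180 s flagged agonists.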
Glioma ERSR ind – ER stress response induction in glioma | U87-MG GRP78 promoter luciferase reporter, 16 h | Potency, µM, for inactives: at the top dose activation, hits mostly activators | hit rate 0.02% among 420,000; active means well fitted activation curve with a large enough effect; further: potency means the concentration at half of the fitted maximal effect; series mostly up to about 76 µM; % of control where 0% means no effect; nearly all actives have a fitted effect of over 35% in size
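Stably transfected U87-MG glioma cells carrying a GRP78-based luciferase sensor; 16 h compound incubation. Luminescence end-point read 10 min after Bright-Glo addition at room temperature.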
D1 antag – blocks dopamine activation of the human D1 receptor; AID 504652; P21728; HEK293 TREx D1 cells, calcium flux, dopamine EC80; stronger effect = lower value; activity change, negative = inhibition, % at 10 µM; hit rate 3.2% among 360,000; in the data active means activity change below about -30%; further: on the % scale 0 is the no-effect control and ±100 the full control effect
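Allosteric or orthosteric antagonism assessed as attenuation of the calcium response to EC80 dopamine, added 180 s after compound, in induced HEK293 Trex D1 cells loaded with no-wash calcium dye.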
TRHR agonist – TRH receptor (human) agonism | P34981 | TRHR cells, calcium flux fluo-8, FDSS agonist mode | activation, % at 2 µM | hit rate 0.18% among 360,000; further: 0% is about no effect
Target sequence (P34981 whole entry, looked up): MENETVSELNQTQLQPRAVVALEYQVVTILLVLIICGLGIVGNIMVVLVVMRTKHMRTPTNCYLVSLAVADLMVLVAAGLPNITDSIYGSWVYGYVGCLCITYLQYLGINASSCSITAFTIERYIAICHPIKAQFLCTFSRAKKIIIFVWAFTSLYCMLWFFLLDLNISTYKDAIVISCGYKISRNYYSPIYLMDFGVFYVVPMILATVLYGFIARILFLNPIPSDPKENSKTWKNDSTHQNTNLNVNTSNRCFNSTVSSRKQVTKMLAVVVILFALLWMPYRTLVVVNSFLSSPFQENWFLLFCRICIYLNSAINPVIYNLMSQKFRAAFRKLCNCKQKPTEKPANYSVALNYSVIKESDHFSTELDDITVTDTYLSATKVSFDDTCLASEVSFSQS
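Steps: seed TRHR cells overnight; add fluo-8 no-wash Ca dye, RT 30 min–1.5 h; record 10 s baseline; pin-transfer compounds; monitor fluorescence 1 cycle/s for the agonist window. Calcium increases flag candidate agonists.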
D1 potentiator – enhances dopamine response at the human D1 receptor; P21728; HEK293 TREx D1 cells, calcium flux, dopamine EC20 potentiation; potentiation, % at 10 µM; hit rate 0.036% among 360,000; in the data active means potentiation above about 30%; further: 0% is about no effect
TRHR PAM – TRH receptor (human) allosteric enhancement; P34981; TRHR cells, fluo-8 calcium fluorescence, EC20 TRH enhancement; enhancement, % at 2 µM; hit rate 0.66% among 360,000; AID 493056; in the data active means enhancement above about 30%; further: 0% is about no effect
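TRHR-expressing cells loaded with fluo-8 calcium dye were read kinetically (ex 480/em 530) during compound addition, then stimulated with an EC20 of TRH (10 nM final). Enhancement of the Gq-mediated intracellular calcium response was scored.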
Numbers without * were called inactive; . = no result given. Unless noted, no stated cut-off is given here; in the data, active means activation above about 30%; inactive means the rest.

SMILES	D1 ag	Glioma ERSR ind	D1 antag	TRHR agonist	D1 potentiator	TRHR PAM
Cc1ccccc1NC(=O)CSc1nc(-c2cccs2)nc2cc(=O)[nH]n12	2	0%	-37*	0	8	4
c1ccc(CNc2nc(-c3ccoc3)nc3ccccc23)cc1	.	5%	.	.	.	.
Cn1ncc(Cl)c1C(=O)N/N=C/c1cccc(OC2CSC2)c1	11	0%	-45*	0	-4	-10
CN1CCC(=NOc2ccc([N+](=O)[O-])cc2)CC1	11	1%	-52*	2	-9	-6
CN(C)S(=O)(=O)c1cccc(NC(=O)c2cnccn2)c1	1	.	3	2	1	3
COc1ccccc1/C=C/CN1CCC(Oc2cc(C(=O)NC3CC3)ccc2OC)CC1	11	-3%	-73*	0	-5	11
CC1CN(CC(O)COc2ccccc2C(C)(C)C)CC(C)O1 (configuration not stated)	124*	-5%	-31*	-2	-3	-3
O=C(O)/C(=C\c1c(C(=O)O)[nH]c2cc(Cl)cc(Cl)c12)c1ccccc1	0	-2%	4	1	-5	2
CN1CCN(C(=O)C2CCCN(S(=O)(=O)c3ccc(Br)cc3)C2)CC1 (configuration not stated)	4	-4%	15	1	3	7
COc1cc(C(=O)Nc2ccc([N+](=O)[O-])cn2)cc(OC)c1OC	0	-3%	15	0	-5	-2
CN1/C(=C\C(=S)NC(=O)c2cccc(Br)c2)C(C)(C)c2ccccc21	3	0%	-69*	0	-6	-4
C=CCn1c(-c2cccs2)nc2ccccc21	0	0%	-52*	-2	-11	7
N#CC1CC(c2ccc([N+](=O)[O-])cc2)=NN1c1ccc([N+](=O)[O-])cc1 (configuration not stated)	34*	0%	19	17	-4	-4
CC1CCN(CCCn2c(=S)[nH]c3c(sc4ccccc43)c2=O)CC1	0	0%	7	0	0	17
O=C(O)c1cccc(-c2ccc(/C=N/Nc3ccc([N+](=O)[O-])cc3)o2)c1	103*	7%	4	70*	3	14
Cc1cccc(C)c1NC(=O)CCCN1C(=O)CCn2nc(-c3cn(C)c4ccccc34)cc21	1	-4%	4	-1	-3	-2
O=C(O)c1ccc(NC(CSCc2cccc(F)c2)C(=O)O)c([N+](=O)[O-])c1 (configuration not stated)	0	-1%	9	0	-4	-5
CCc1cc(=O)oc2cc(C)cc(OCC(=O)N3CCC(C(=O)NC(C)C)(c4ccccc4)CC3)c12	1	0%	-38*	0	-8	-22
O=C(c1ccc(CS(=O)(=O)c2ccc(Br)cc2)o1)N1CCCC1	14	-5%	-4	0	.	4
Cc1ccc(S(=O)(=O)N2CCOCC2)cc1C(=O)OCc1nnc(-c2ccccc2)o1	0	4%	-13	-1	-8	0
Cn1c(SCC(=O)NCCc2ccccc2)nc2c([nH]c3ccccc32)c1=O	-2	-3%	5	-1	-4	-6
CCOC(=O)C1CCN(S(=O)(=O)c2ccc3[nH]c(=O)oc3c2)CC1	5	-1%	-6	0	0	20
Cc1ccc(-n2ncc3c(=O)n(CC(=O)N4CCCCCC4)cnc32)cc1	2	1%	13	-1	2	10
COc1ccc(-c2ncn(CCC#N)c2[N+](=O)[O-])cc1	3	-3%	7	-1	-1	33*
S=C(NCCCN1CCOCC1)N1CCN(c2cccc(Cl)c2)CC1	18	-2%	-14	2	-10	-6
Cc1csc(Sc2ccc([N+](=O)[O-])cc2C(=O)OCC(=O)NC2CCCC(C)C2C)n1 (configuration not stated)	1	-1%	-32*	0	3	-3
CC(C)CC(N)c1csc(Nc2ccc(C(=O)N(C)Cc3ccccc3)cn2)n1 (configuration not stated)	.	-6%	.	.	.	.
CN(CC(=O)Nc1ccccc1Br)c1ncnc2sccc12	13	-3%	-35*	0	-11	0
COc1ccccc1CNS(=O)(=O)c1ccc(-n2cnnn2)c(C)c1	7	-5%	-31*	1	-8	-6
COc1cccc(CN(C)C(=O)c2cc(S(=O)(=O)N3CCCCCC3)ccc2OC)c1	0	5%	1	0	0	-2

From PubChem
